This excerpt belongs to a sample that is enriched for the strongest signals.
Experiments:
Assay in all cases: glycan array binding signal (z-score within array); higher = stronger binding
Conditions in all cases: glycan notation: IUPAC condensed, linker removed
[1] = target: GlcNAc(b1-3)Gal(b1-4)GlcNAc(b1-3)Gal(b1-4)GlcNAc(b1-3)Gal(b1-4)GlcNAc(b1-3)Gal(b1-4)GlcNAc(b1-2)[GlcNAc(b1-3)Gal(b1-4)GlcNAc(b1-3)Gal(b1-4)GlcNAc(b1-3)Gal(b1-4)GlcNAc(b1-3)Gal(b1-4)GlcNAc(b1-6)]Man(a1-6)[GlcNAc(b1-3)Gal(b1-4)GlcNAc(b1-3)Gal(b1-4)GlcNAc(b1-3)Gal(b1-4)GlcNAc(b1-3)Gal(b1-4)GlcNAc(b1-2)Man(a1-3)]Man(b1-4)GlcNAc(b1-4)[Fuc(a1-6)]GlcNAc
Summary of the method: (§1)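 From the Consortium for Functional Glycomics database, 3228 arrays were curated, keeping only those whose protein sequence was available. Binding is given as a within-array Z-score averaged across arrays sharing a protein sequence and across linkers. Negative Z-scores can be read as non-binding.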

[2] = target: GlcNAc(b1-3)[GlcNAc(b1-6)]GalNAc
Summary of the method: as §1

[3] = target: Man(a1-2)Man(a1-3)Man
Summary of the method: as §1

[4] = target: Man(a1-3)[Man(a1-6)]Man
Summary of the method: as §1

[5] = target: Neu5Ac(a2-3)Gal(b1-3)GalNAc(b1-4)Gal(b1-4)Glc
Summary of the method: as §1

[6] = target: Neu5Ac(a2-3)Gal(b1-3)GlcNAc
Summary of the method: as §1

[7] = target: Neu5Ac(a2-3)Gal(b1-3)GlcNAc(b1-3)Gal(b1-4)GlcNAc
Summary of the method: as §1

[8] = target: Neu5Ac(a2-3)Gal(b1-3)GlcNAc(b1-6)GalNAc
Summary of the method: as §1

[9] = target: Neu5Ac(a2-3)Gal(b1-3)[Fuc(a1-4)]GlcNAc(b1-3)Gal(b1-3)[Fuc(a1-4)]GlcNAc
Summary of the method: as §1

[10] = target: Neu5Ac(a2-3)Gal(b1-4)GlcNAc(b1-2)Man(a1-3)[Neu5Ac(a2-6)Gal(b1-4)GlcNAc(b1-2)Man(a1-6)]Man(b1-4)GlcNAc(b1-4)GlcNAc
Summary of the method: as §1

[11] = target: Neu5Ac(a2-3)Gal(b1-4)GlcNAc(b1-3)Gal(b1-4)GlcNAc(b1-2)Man(a1-3)[Neu5Ac(a2-3)Gal(b1-4)GlcNAc(b1-3)Gal(b1-4)GlcNAc(b1-2)Man(a1-6)]Man(b1-4)GlcNAc(b1-4)GlcNAc
Summary of the method: as §1

[12] = target: Neu5Ac(a2-3)Gal(b1-4)GlcNAc(b1-3)Gal(b1-4)GlcNAc(b1-3)Gal(b1-4)GlcNAc(b1-2)Man(a1-3)[Neu5Ac(a2-3)Gal(b1-4)GlcNAc(b1-3)Gal(b1-4)GlcNAc(b1-3)Gal(b1-4)GlcNAc(b1-2)Man(a1-6)]GalNAc
Summary of the method: as §1

[13] = target: Neu5Ac(a2-3)Gal(b1-4)GlcNAc(b1-3)Gal(b1-4)GlcNAc(b1-3)[Neu5Ac(a2-3)Gal(b1-4)GlcNAc(b1-3)Gal(b1-4)GlcNAc(b1-6)]GalNAc
Summary of the method: as §1

[14] = target: Neu5Ac(a2-3)Gal(b1-4)GlcNAc(b1-6)[Neu5Ac(a2-3)Gal(b1-3)]GalNAc
Summary of the method: as §1

[15] = target: Neu5Ac(a2-3)Gal(b1-4)[Fuc(a1-3)]GlcNAc(b1-3)GalNAc
Summary of the method: as §1

[16] = target: Neu5Ac(a2-3)Gal(b1-4)[Fuc(a1-3)]GlcNAc(b1-6)[Gal(b1-3)]GalNAc
Summary of the method: as §1

[17] = target: Neu5Ac(a2-6)Gal(b1-4)GlcNAc(b1-2)Man(a1-3)Man(b1-4)GlcNAc(b1-4)GlcNAc
Summary of the method: as §1

[18] = target: Neu5Ac(a2-6)Gal(b1-4)GlcNAc(b1-2)Man(a1-3)[Neu5Ac(a2-6)Gal(b1-4)GlcNAc(b1-2)Man(a1-6)]Man(b1-4)GlcNAc(b1-4)[Fuc(a1-6)]GlcNAc
Summary of the method: as §1

[19] = target: Neu5Ac(a2-6)Gal(b1-4)GlcNAc(b1-2)[Neu5Ac(a2-6)Gal(b1-4)GlcNAc(b1-4)]Man(a1-3)[GlcNAc(b1-4)][Neu5Ac(a2-6)Gal(b1-4)GlcNAc(b1-2)[Neu5Ac(a2-6)Gal(b1-4)GlcNAc(b1-6)]Man(a1-6)]Man(b1-4)GlcNAc(b1-4)GlcNAc
Summary of the method: as §1

[20] = target: Neu5Ac(a2-6)Gal(b1-4)GlcNAc(b1-3)Gal(b1-4)[Fuc(a1-3)]GlcNAc(b1-3)Gal(b1-4)[Fuc(a1-3)]GlcNAc
Summary of the method: as §1

[21] = target: Neu5Ac(a2-8)Neu5Ac(a2-3)Gal(b1-3)GalNAc(b1-4)[Neu5Ac(a2-8)Neu5Ac(a2-3)]Gal(b1-4)Glc
Summary of the method: as §1

[22] = target: Neu5Ac(b2-6)GalNAc
Summary of the method: as §1

[23] = target: Neu5Gc(a2-3)Gal(b1-3)[Fuc(a1-4)]GlcNAc
Summary of the method: as §1

B1: BIp1-His (Cryptococcus neoformans) (protein)
chain: MFTKIFVALFAATAVLSAPVESAEKRITHTGRATFYSPSVGIGACGWQNTDEELVVALNAPQYALNADHNCGQSVRITNEQNGNQEIAKVVDLCPGCNDGDLDMSPALFGALNNNDFDQGVFPISWNFLPRDDTSSSN
[1]
  glycan array binding signal (z-score): 0.882
[2]
  glycan array binding signal (z-score): -0.522
[3]
  glycan array binding signal (z-score): -0.136
[4]
  glycan array binding signal (z-score): 0.728
[5]
  glycan array binding signal (z-score): -0.565
[6]
  glycan array binding signal (z-score): -0.217
[7]
  glycan array binding signal (z-score): 0.65
[8]
  glycan array binding signal (z-score): 1.86
[9]
  glycan array binding signal (z-score): -0.526
[10]
  glycan array binding signal (z-score): -0.064
[11]
  glycan array binding signal (z-score): -0.11
[12]
  glycan array binding signal (z-score): 2.41
[13]
  glycan array binding signal (z-score): -0.12
[14]
  glycan array binding signal (z-score): -1.36
[15]
  glycan array binding signal (z-score): 1.32
[16]
  glycan array binding signal (z-score): 0.648
[17]
  glycan array binding signal (z-score): 0.176
[18]
  glycan array binding signal (z-score): 0.617
[19]
  glycan array binding signal (z-score): -0.066
[20]
  glycan array binding signal (z-score): -0.059
[21]
  glycan array binding signal (z-score): 1.77
[22]
  glycan array binding signal (z-score): -0.971
[23]
  glycan array binding signal (z-score): -0.455
